Test system: Vero E6 infected with SARS-CoV-2
Assay: inhibition of SARS-CoV-2 cytopathic effect; higher = more antiviral protection, active = above 15
Conditions: 48 h

Measured: inhibition of SARS-CoV-2 cytopathic effect

NNC(=O)c1ccncc1 [isoniazid]
inactive: 1 nM -3.24% | 8.33 nM 0.31% | 100 nM 0.58% | 833.33 nM 3.21% | 10000 nM -1.15%

Cc1[nH]cnc1CN1CCc2c(c3ccccc3n2C)C1=O [alosetron]
inactive: 1 nM -0.13% | 8.33 nM -3.23% | 100 nM -3.51% | 833.33 nM -1.58% | 10000 nM -2.24%

COc1ccc(N(C)c2nc(C)nc3ccccc23)cc1 [verubulin]
inactive: 1 nM 0.84% | 8.33 nM 2.34% | 100 nM -2.32% | 833.33 nM 2.89% | 10000 nM 2.5%

COc1cccc(-c2ccc(NC(=O)C3=C(C(=O)O)CCC3)c(F)c2)c1
inactive: 1 nM 2.25% | 8.33 nM 3.22% | 100 nM 2.16% | 833.33 nM 5.63% | 10000 nM 4.97%

[I-].[K+] [potassium-iodide]
inactive: 1 nM -3.24% | 8.33 nM -3.7% | 100 nM -1.59% | 833.33 nM 0.38% | 10000 nM -1.54%

CCN1CCN(C(=O)N[C@@H](C(=O)N[C@@H]2C(=O)N3[C@@H]2SC(C)(C)[C@@H]3C(=O)O)c2ccccc2)C(=O)C1=O [piperacillin]
inactive: 1 nM -0.76% | 8.33 nM 0.86% | 100 nM -1.44% | 833.33 nM -0.01% | 10000 nM 0.01%

CC(=O)O[C@]1(C(C)=O)CC[C@H]2[C@@H]3C[C@H](C)C4=CC(=O)C=C[C@]4(C)[C@@]3(F)[C@@H](O)C[C@@]21C [fluorometholone-acetate]
inactive: 1 nM 0.25% | 8.33 nM 0.86% | 100 nM -0.18% | 833.33 nM 0.37% | 10000 nM -0.24%

COc1c(C)c2c(c(O)c1C/C=C(\C)CCC(=O)OCCN1CCOCC1)C(=O)OC2 [mycophenolate-mofetil]
active: 10000 nM 16.8%
inactive: 1 nM -1.57% | 8.33 nM 0.08% | 100 nM 0.94% | 833.33 nM -5.7%

COc1cccc(OC)c1C(=O)N[C@@H]1C(=O)N2[C@@H]1SC(C)(C)[C@@H]2C(=O)O [methicillin]
inactive: 1 nM -3.39% | 8.33 nM 1.78% | 100 nM -1.39% | 833.33 nM -0.54% | 10000 nM 1.21%

CCN(CC)CC(=O)Nc1c(C)cccc1C [lidocaine]
inactive: 1 nM 0.85% | 8.33 nM 1.24% | 100 nM 0.45% | 833.33 nM 1.31% | 10000 nM -0.93%

COC(c1ccccc1)(c1ccccc1)[C@H](Oc1nc(C)cc(C)n1)C(=O)O [ambrisentan]
inactive: 1 nM -4.05% | 8.33 nM -0.7% | 100 nM -1.38% | 833.33 nM -0.18% | 10000 nM -3.02%

CC1=C(/C=C/C(C)=C/C=C/C(C)=C/C(=O)Nc2ccc(O)cc2)C(C)(C)CCC1 [fenretinide]
inactive: 1 nM 2.01% | 8.33 nM 1.04% | 100 nM 0.95% | 833.33 nM -0.67% | 10000 nM 2.45%

CSc1ccc(C(=O)/C=C/c2cc(C)c(OC(C)(C)C(=O)O)c(C)c2)cc1 [elafibranor]
inactive: 1 nM -1.98% | 8.33 nM 1.58% | 100 nM -1.18% | 833.33 nM 2.15% | 10000 nM 3.31%

CCCCCCCCCCCCCCCC[n+]1ccccc1 [cetylpyridinium]
inactive: 1 nM 1.63% | 8.33 nM 0.22% | 100 nM 1.76% | 833.33 nM -0.25% | 10000 nM -21.9%

COc1ccc(Cc2cnc(N)nc2N)cc1OC [diaveridine]
inactive: 1 nM -0.02% | 8.33 nM 0.43% | 100 nM -0.86% | 833.33 nM 2.81% | 10000 nM 0.75%

Reference: the supplement of paper PMC13380429
